Records with an inconclusive call do not appear. Active and inactive are the calls of the source. Cut-off read from the data, not from the text of the source, unless noted: active = response above about 15%; inactive = the rest.
Assays:
[1] = yeast TOR pathway RPL19A-GFP modulators, primary screen, cell-based, S. cerevisiae, multiplex flow cytometry (AID 1862; in the data active = percent of DMSO control GFP below about 86%;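 note: lower values mimic rapamycin by blocking the RPL19A rise seen in DMSO cells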); details: S. cerevisiae RPL19A-GFP strain, flow cytometry fluorescence, 3 h; at 10 µM; stronger effect = lower value
[2] = modulators of MEP2-GFP levels in yeast, primary screen, S. cerevisiae, multiplex flow cytometry (AID 1867;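 active = GFP response, as percent of the DMSO control, above the screen-wide mean plus 3 SD, about 139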;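 note: median GFP channel fluorescence of barcode-gated MEP2-GFP cells measured by flow cytometry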); details: S. cerevisiae MEP2-GFP strain, 3 h, at 10 µM, stronger effect = higher value, 100% means same as DMSO wells
[3] = modulators of CIT2-GFP expression in yeast, primary screen, S. cerevisiae, GFP fusion, multiplex flow cytometry (AID 1870;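 active = percent response above a set limit, the screen-wide mean plus 3 SD, cut at about 130% in these data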;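 note: barcoded CIT2-GFP strain pooled with four other GFP strains with rapamycin as positive control; median GFP fluorescence per well over plate mean of DMSO wells so 100% = DMSO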); details: 3 h, at 10 µM, stronger effect = higher value
[4] = modulators of LAP4-GFP expression in yeast, primary screen, S. cerevisiae, multiplex flow cytometry (AID 1873;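 active = GFP signal, as percent of the solvent control, above the screen mean plus 3 SD, about 149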); details: 3 h, at 10 µM, stronger effect = higher value
[5] = modulators of AGP1-GFP expression in yeast TOR pathway, primary screen, cell-based, multiplex flow cytometry, S. cerevisiae (AID 1887;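 active = GFP signal above the screen-wide mean plus 3 SD, that is over about 124.5% of the solvent control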;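 note: AGP1-GFP fusion strain of S. cerevisiae within a five-strain barcoded multiplex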); details: 3 h, at 10 µM, stronger effect = higher value
[6] = inhibitors of CD8+ T cell-vesicle binding, pilot screen, LFA-1/ICAM-1 modulator project, MLPCN validation set, flow cytometry (AID 2523;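 active = response below a set limit, under 55% cells CD8-positive and vesicle-bound, and CD8 cells' 90th-percentile brightness under 279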;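 for vesicle binding response: mean PE anti-B7-1 fluorescence of CD8+ cells relative to row control; 100% = QL9-loaded vesicles with DMSO vehicle in the same plate row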); details: 2C mouse CD8+ T cells, at 7 µM, stronger effect = lower value; double positive events: measured here: CD8+/vesicle+ event percentage
[7] = molecular target: Integrin beta-1 (Homo sapiens) + Integrin alpha-4 (Homo sapiens) (UniProt P13612+P05556); test: inhibition of HUTS-21 binding to VLA-4, pilot screen, VLA-4 allosteric modulator project, U937 cells, HUTS-21 mAb, flow cytometry, validation set (AID 2674;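 active = inhibition above 50%, about 3 SD of the validation set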;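 note: antibody binding induced by the VLA-4 ligand LDV present at three times its Kd; 0% = LDV ligand with antibody and no compound and 100% = antibody without LDV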); details: HUTS-21 LIBS mAb binding, at 6.7 µM, stronger effect = higher value, binding induced by LDV ligand
[8] = superoxide lowering in aged yeast cells, pilot screen, validation compound set (AID 2706;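 active = superoxide response below 65% of plate, a cut near 3 SD across the whole screen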;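 note: yeast exposed to compound for one week at 30 degrees C before staining; 100% = mean of all compound wells on the same plate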); details: S. cerevisiae aging, superoxide DHE fluorescence; at 10 µM, stronger effect = lower value
[9] = molecular target: Beta-adrenergic receptor kinase 1 (Homo sapiens) (UniProt P25098); test: GRK2 binders displacing RNA aptamer, biochemical, validation, human GRK2, bead flow cytometry (AID 488806;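 active = aptamer binding inhibition above 30%, about 3 SD of noise from non-fluorescent compounds; inactive = inhibition at or below 30%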); details: bead-bound GRK2, FAM-aptamer displacement, at 10 µM, stronger effect = higher value
[10] = molecular target: AP-2 complex subunit beta (Homo sapiens) (UniProt P63010); test: inhibitors of arrestin peptide binding to AP2, pilot screen, biochemical, validation set, GST-AP2 beads, flow cytometry (AID 504541;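 active = inhibition above 54%, about 3 SD of non-fluorescent compounds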;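 note: AP2 carries R879A mutation and is captured from E. coli lysate; bead-bound FITC arrestin peptide fluorescence measuring arrestin peptide binding to AP2; 0% = DMSO wells and 100% = excess unlabeled arrestin peptide control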); details: FITC arrestin peptide, at 10 µM, stronger effect = higher value, AP2 beta2 appendage fragment, R879A mutant
[11] = yeast V-ATPase proton transport modulators, S. cerevisiae, pHLuorin, HTS validation (AID 504600);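 note: plate controls were DMSO for no effect and reference compound for full effect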; details: S. cerevisiae pHLuorin cytosolic pH, at 10 µM, stronger effect = higher value
[12] = tested on: anti-desmoglein-3 scFv antibody binding to human DSG3; test: inhibitors of anti-DSG3 scFv binding to DSG3, pilot screen, biochemical, validation compound set, bead-based, flow cytometry (AID 588368;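 active = binding below the plate cutoff, the plate median minus 3 SD, with a reading above zero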;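 note: signal is the median channel fluorescence of bead-bound GFP antibody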); details: Protein G beads, DSG3-Fc, scFv-GFP binding, at 10 µM, stronger effect = lower value
[13] = inhibitors of fungal efflux pumps CDR1, CDR2, MDR1, pilot screen, validation compound set, multiplex, phenotypic (AID 588506;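 active = efflux inhibition above 0.42, the validation set average plus 4 SD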;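 note: Nile Red retained in cells so higher fluorescence means more efflux inhibition; 0 = negative control wells and 1 = enniatin B 25 µM full block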); details: S. cerevisiae pump-expressing triplex, Nile Red efflux flow cytometry; at 10 µM; stronger effect = higher value; the pumps come from Candida albicans
[14] = molecular target: ATP-binding cassette sub-family B member 6 (Homo sapiens) (UniProt Q9NP58); test: ABCB6 transporter inhibitors, pilot screen, K562-ABCB6 cells, flow cytometry, validation set (AID 588550;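 active = inhibition above the screen-wide mean plus 3 SD, about 51%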;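 note: 0% = DMSO wells and 100% = benzethonium chloride 70 µM positive control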); details: K562-ABCB6 porphyrin accumulation, 1 h, at 10 µM, stronger effect = higher value
[15] = promoters of myeloid differentiation in arrested cells, primary screen, cell-based, GFP/MAC1 double positive, flow cytometry, validation set (AID 588685;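 active = differentiation response of at least 50%, scaled between solvent and reference control, from cells with both markers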;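 note: compound exposure lasts four days before antibody staining and flow analysis; 0% = DMSO wells and 100% = 5 µM fulvestrant positive control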); details: ER-HoxA9 marrow cells, stronger effect = higher value, normalized: vehicle 0, fulvestrant 100

AP-2 complex subunit beta (Homo sapiens), sequence (P63010 whole entry, looked up, the tested form may be a part, one chain of several): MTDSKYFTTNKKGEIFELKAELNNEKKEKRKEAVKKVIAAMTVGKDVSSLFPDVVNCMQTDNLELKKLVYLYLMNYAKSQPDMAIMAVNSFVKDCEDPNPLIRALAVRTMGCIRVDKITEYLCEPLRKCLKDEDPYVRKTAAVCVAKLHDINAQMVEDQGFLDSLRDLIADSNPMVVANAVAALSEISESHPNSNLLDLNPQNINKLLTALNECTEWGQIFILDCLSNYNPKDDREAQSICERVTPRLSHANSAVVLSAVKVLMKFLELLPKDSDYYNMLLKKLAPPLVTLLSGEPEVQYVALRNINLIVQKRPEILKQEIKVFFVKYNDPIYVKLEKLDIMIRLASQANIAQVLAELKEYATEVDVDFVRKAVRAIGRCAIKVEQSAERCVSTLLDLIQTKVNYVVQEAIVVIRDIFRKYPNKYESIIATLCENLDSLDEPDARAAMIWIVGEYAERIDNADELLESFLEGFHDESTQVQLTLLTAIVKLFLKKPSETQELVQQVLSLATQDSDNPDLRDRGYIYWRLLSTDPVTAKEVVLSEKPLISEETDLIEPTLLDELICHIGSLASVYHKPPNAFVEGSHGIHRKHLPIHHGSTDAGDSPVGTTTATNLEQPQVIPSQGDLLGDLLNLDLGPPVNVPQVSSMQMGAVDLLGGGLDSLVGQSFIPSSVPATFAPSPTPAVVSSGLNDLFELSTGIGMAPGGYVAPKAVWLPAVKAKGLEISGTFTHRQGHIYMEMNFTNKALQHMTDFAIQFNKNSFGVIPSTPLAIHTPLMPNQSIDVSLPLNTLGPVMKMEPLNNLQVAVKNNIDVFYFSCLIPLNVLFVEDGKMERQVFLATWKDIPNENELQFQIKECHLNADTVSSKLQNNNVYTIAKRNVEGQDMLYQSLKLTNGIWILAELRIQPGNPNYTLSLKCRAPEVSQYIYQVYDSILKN
Beta-adrenergic receptor kinase 1 (Homo sapiens), sequence (P25098 whole entry, looked up): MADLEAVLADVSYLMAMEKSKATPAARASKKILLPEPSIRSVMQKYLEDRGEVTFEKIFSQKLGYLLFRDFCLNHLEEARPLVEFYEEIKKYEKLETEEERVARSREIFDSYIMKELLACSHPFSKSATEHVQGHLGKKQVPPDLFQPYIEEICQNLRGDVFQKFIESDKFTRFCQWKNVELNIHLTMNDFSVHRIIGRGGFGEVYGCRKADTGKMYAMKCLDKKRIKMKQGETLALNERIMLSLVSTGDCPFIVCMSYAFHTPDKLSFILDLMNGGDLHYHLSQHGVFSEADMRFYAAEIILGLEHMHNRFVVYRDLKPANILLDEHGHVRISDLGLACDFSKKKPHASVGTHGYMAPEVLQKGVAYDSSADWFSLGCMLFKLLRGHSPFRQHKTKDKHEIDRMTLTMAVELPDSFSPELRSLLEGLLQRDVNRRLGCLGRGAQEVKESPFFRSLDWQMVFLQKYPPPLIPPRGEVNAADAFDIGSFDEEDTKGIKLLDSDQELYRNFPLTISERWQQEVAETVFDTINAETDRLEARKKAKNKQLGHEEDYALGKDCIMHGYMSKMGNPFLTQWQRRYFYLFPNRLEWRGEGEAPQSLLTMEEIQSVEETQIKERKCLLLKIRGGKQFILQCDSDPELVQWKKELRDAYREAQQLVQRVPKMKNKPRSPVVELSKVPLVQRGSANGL
ATP-binding cassette sub-family B member 6 (Homo sapiens), sequence (Q9NP58 whole entry, looked up): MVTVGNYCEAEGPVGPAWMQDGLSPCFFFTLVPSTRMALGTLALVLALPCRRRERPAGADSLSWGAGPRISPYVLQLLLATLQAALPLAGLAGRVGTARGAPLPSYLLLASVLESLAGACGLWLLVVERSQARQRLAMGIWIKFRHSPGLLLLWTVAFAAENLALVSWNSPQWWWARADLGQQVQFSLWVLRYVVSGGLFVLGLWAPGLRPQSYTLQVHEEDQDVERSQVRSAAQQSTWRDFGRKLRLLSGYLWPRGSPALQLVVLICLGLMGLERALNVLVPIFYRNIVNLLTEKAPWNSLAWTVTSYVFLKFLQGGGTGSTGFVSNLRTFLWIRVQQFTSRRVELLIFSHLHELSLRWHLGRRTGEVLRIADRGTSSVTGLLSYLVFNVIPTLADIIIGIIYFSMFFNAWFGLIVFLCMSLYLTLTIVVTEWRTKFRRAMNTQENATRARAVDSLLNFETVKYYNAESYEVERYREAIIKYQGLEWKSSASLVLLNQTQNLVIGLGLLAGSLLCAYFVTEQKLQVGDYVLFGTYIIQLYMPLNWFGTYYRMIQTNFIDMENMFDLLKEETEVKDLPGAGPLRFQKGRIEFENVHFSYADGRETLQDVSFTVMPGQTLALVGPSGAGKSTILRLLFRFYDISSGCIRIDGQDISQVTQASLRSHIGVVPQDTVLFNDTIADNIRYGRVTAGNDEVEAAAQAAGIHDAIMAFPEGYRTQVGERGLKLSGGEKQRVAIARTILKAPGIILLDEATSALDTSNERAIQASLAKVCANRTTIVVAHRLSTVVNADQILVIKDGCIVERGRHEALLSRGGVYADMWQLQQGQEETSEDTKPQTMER
Integrin beta-1 (Homo sapiens) + Integrin alpha-4 (Homo sapiens), sequence (P05556 whole entry, looked up): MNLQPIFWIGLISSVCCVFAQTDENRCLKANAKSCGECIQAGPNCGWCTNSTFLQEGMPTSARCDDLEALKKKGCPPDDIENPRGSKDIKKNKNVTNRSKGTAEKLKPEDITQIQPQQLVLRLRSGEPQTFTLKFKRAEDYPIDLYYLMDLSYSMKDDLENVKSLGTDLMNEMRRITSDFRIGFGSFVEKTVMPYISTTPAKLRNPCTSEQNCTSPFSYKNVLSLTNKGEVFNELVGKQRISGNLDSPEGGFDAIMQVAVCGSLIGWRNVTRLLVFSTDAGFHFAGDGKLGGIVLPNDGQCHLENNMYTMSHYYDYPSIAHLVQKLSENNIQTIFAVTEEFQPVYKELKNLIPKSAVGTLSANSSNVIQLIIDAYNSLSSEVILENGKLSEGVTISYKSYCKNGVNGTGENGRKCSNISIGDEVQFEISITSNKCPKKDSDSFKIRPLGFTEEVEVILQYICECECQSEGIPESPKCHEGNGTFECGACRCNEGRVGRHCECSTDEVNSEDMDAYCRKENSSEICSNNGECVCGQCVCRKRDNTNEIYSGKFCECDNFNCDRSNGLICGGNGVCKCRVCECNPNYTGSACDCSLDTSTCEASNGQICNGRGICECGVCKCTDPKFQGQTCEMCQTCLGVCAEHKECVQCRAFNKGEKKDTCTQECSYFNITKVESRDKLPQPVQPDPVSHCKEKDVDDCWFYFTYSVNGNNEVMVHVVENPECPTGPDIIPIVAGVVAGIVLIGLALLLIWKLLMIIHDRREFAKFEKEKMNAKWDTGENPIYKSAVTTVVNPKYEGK
Integrin beta-1 (Homo sapiens) + Integrin alpha-4 (Homo sapiens), sequence (P13612 whole entry, looked up): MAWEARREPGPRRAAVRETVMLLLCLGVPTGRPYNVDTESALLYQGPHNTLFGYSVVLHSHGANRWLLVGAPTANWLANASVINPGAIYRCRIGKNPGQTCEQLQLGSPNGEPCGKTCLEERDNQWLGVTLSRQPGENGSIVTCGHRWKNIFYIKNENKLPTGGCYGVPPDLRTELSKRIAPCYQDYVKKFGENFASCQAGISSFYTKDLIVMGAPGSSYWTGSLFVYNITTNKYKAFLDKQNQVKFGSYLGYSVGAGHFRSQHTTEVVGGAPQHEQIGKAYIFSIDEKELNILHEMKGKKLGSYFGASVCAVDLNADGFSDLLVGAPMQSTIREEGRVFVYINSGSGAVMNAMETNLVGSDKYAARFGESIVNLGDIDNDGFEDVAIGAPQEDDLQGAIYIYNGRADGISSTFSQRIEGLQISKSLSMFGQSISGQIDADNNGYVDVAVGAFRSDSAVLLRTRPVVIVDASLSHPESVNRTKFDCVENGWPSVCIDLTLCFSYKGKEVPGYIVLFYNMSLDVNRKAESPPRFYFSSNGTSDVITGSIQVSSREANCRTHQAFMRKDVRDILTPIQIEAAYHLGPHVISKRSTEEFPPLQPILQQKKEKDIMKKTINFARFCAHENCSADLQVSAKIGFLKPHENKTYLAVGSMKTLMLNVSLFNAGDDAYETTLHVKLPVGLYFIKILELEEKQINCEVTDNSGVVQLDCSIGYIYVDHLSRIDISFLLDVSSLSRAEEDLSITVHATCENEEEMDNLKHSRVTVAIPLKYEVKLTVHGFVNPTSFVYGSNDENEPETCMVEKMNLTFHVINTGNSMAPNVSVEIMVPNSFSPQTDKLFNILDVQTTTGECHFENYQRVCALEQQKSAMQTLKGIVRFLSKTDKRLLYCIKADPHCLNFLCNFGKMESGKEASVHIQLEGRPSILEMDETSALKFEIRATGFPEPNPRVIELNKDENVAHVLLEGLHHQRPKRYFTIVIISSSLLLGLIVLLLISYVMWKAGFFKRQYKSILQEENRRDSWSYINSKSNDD

| SMILES | percent of DMSO control GFP [1] | GFP response vs DMSO [2] | percent response of DMSO control [3] | GFP response vs DMSO [4] | GFP response, % of DMSO [5] | double positive events [6] | vesicle binding response [6] | inhibition [7] | superoxide response (% of plate) [8] | aptamer binding inhibition [9] | inhibition [10] | response [11] | binding (% of control) [12] | efflux inhibition (fraction of control) [13] | inhibition [14] | differentiation response [15] |
| --- | --- | --- | --- | --- | --- | --- | --- | --- | --- | --- | --- | --- | --- | --- | --- | --- |
| C[C@@H]1C[C@H]2[C@@H]3CCC4=CC(=O)C=C[C@]4(C)[C@@]3(F)[C@@H](O)C[C@]2(C)[C@@]1(O)C(=O)COP(=O)(O)O | 104% (inactive) | 98.9% (inactive) | 101% (inactive) | 83.3% (inactive) | 93% (inactive) | 53.3% | 126% (inactive) | 20.3% (inactive) | 106% (inactive) | 2% (inactive) | -3.37% (inactive) | 4.69% (inactive) | 96.9% (inactive) | -0.09 (inactive) | 10% (inactive) | -13.1% (inactive) |
| CC1(C)Cc2ccccc2C(C(Cc2ccccc2)C(N)=O)=N1 (stereo not given) | 100% (inactive) | 99.9% (inactive) | 106% (inactive) | 89.3% (inactive) | 92.7% (inactive) | 51% | 132% (inactive) | 24% (inactive) | 116% (inactive) | 3% (inactive) | -4.92% (inactive) | 6.35% (inactive) | 101% (inactive) | 0.44 (active) | 9% (inactive) | -5.05% (inactive) |
| COc1cc2c(cc1OC)C(c1cc(OC)c(OC)c(OC)c1)NCC2 (stereo not given) | 101% (inactive) | 103% (inactive) | 108% (inactive) | 90.3% (inactive) | 102% (inactive) | 59.3% | 148% (inactive) | -0.24% (inactive) | 102% (inactive) | 2% (inactive) | -5.98% (inactive) | -3.82% (inactive) | 96% (inactive) | -0.01 (inactive) | 7% (inactive) | -14.7% (inactive) |
| CN(C)C(=O)C12CCC(C)(c3nc4ccccc4nc31)C2(C)C (stereo not given) | 104% (inactive) | 101% (inactive) | 106% (inactive) | 99.4% (inactive) | 99.3% (inactive) | 62.9% | 190% (inactive) | 0.69% (inactive) | 95.4% (inactive) | -1% (inactive) | 9.98% (inactive) | 1.66% (inactive) | 103% (inactive) | -0.09 (inactive) | 5% (inactive) | 1.41% (inactive) |
| CN1CCCC(OC(=O)c2ccc3c(c2)OCCO3)C1 (stereo not given) | 101% (inactive) | 106% (inactive) | 108% (inactive) | 82.3% (inactive) | 96.3% (inactive) | 58.8% | 175% (inactive) | -8.64% (inactive) | 100% (inactive) | 0% (inactive) | 2.71% (inactive) | -2.88% (inactive) | 96% (inactive) | 0.41 (inactive) | 8% (inactive) | 1.41% (inactive) |
